# Screening data from PubChem BioAssay.
# GC-B act = GC-B (human) receptor activation; hit rate 0.11% among 370,000; activation, % at 10 µM; HEK293-GC-B cells, CNP EC30, cGMP TR-FRET; 0% at EC30 CNP, 100% saturating CNP;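 active = activation at 10 µM reaching about 35% in either raw or pattern-adjusted values, limit read from the data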
# GC-A act = GC-A (human) enzyme activation; P16066; HEK293 GC-A cells, cGMP TR-FRET, EC30 ANP; 0% at EC30 ANP, 100% saturating ANP; activation, % at 10 µM; hit rate 0.14% among 370,000; AID 1671463; in the data active = activation above about 40%
# Target sequence (P16066 whole entry, looked up): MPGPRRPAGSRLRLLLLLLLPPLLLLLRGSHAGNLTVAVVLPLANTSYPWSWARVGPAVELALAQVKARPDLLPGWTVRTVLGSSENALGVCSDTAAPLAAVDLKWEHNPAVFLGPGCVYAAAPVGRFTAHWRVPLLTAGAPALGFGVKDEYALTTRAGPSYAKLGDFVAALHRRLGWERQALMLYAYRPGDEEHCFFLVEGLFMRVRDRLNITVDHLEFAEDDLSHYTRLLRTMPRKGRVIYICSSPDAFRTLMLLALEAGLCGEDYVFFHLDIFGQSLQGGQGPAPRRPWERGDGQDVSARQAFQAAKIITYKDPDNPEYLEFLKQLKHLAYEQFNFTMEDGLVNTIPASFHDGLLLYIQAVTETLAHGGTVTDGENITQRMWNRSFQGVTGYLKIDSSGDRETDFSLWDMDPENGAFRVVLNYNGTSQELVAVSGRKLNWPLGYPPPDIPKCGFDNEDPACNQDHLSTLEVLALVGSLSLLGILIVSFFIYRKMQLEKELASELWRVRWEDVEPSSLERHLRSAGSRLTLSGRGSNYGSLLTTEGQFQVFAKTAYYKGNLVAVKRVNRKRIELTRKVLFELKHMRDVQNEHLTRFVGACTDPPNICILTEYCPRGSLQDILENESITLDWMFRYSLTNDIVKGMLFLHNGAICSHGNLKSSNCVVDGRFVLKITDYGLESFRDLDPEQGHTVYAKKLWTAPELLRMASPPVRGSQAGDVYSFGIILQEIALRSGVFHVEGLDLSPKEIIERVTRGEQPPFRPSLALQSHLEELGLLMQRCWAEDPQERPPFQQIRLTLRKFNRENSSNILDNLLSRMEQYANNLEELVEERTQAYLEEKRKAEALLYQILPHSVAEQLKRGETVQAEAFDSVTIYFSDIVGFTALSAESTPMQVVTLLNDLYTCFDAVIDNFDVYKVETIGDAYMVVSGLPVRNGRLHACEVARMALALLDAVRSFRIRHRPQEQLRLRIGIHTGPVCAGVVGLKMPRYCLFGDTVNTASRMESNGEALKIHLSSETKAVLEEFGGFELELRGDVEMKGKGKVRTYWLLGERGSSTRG
# KLK7 zymogen act = activates the human kallikrein-7 zymogen; P49862; purified proKLK7, EDANS-DABCYL substrate fluorescence; 100% is mature enzyme control, 0% vehicle; activation, % at 7 µM; hit rate 0.9% among 370,000; AID 652039;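 active = activation above the mean of all tested compounds plus 3 SD, computed per campaign excluding outliers beyond control limits, cut at about 13% in these data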
# ADAM17 inh = ADAM17 inhibition, QFRET primary screen | recombinant ADAM17, EDANS/DABCYL FRET peptide cleavage | inhibition, % at 6.95 µM | hit rate 0.83% among 370,000;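 active = inhibition above the mean of compounds lying between control limits plus 3 SD, set per campaign, cut at about 8.5% in these data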;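 note: 0% = DMSO-only wells as the low control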
# ADAM10 inh = inhibits human ADAM10; O14672; recombinant ADAM10, EDANS/DABCYL FRET peptide cleavage, 3 h; inhibition, % at 7 µM; hit rate 0.62% among 370,000;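 active = inhibition above a per-campaign cutoff equal to the mean of compounds falling between control-based bounds plus 3 SD, cut at about 20% in these data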;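 note: 0% = DMSO wells while the 100% control is not disclosed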
# ADAM10 confirm = confirmation of inhibitors of human ADAM10; shares compounds with ADAM10 inh; ADAM10 QFRET peptide cleavage, EDANS fluorescence; inhibition, % at 6.95 µM; hit rate 1% among 2,100; AID 743208;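 active = inhibition above about 20% chosen separately for each screening run, limit read from the data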;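 note: 0% = DMSO wells and 100% = marimastat wells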
# ADAM17 counter = ADAM17 inhibition, counter-screen for ADAM10 exosite hits; shares compounds with ADAM10 inh; ADAM17 QFRET peptide cleavage, EDANS fluorescence; inhibition, % at 6.95 µM; hit rate 0.5% among 2,100;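 active = mean triplicate inhibition above the solvent-only control wells' mean plus 3 SD, cut at about 12% in these data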;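 note: 0% = DMSO wells and 100% = marimastat wells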
# ADAM10 ctr = ADAM10 inhibition, counter-screen for ADAM17 exosite hits. recombinant ADAM10, EDANS/DABCYL FRET peptide cleavage, 3 h. hit rate 47% among 2,900. inhibition, % at 6.95 µM. shares compounds with ADAM17 inh;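 active = mean inhibition over the triplicate runs exceeds the activity threshold set in the earlier primary screen, cut at about 20% in these data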;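 note: 0% = DMSO wells and 100% = marimastat wells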
# ADAM17 confirm = confirmation of inhibitors of human ADAM17. shares compounds with ADAM17 inh. recombinant ADAM17, EDANS/DABCYL QFRET peptide cleavage. inhibition, % at 6.95 µM. hit rate 65% among 2,900. AID 743257;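 active = mean inhibition across replicates above the hit cutoff set in the primary screen, cut at about 8.5% in these data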;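 note: 0% = DMSO wells and 100% = marimastat wells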
# Active calls of the source: *; x = not tested or not shown. Compounds with a hit are over-represented: about 2.2% of the library has one in this group of screens.
SMILES,GC-B act,GC-A act,KLK7 zymogen act,ADAM17 inh,ADAM10 inh,ADAM10 ctr,ADAM17 confirm,others
COc1ccc(NC(=O)c2ccccc2[N+](=O)[O-])cc1,4.9,-3.1,-0.2,-2.3,-1.2,x,x,
N/C(=N\N=C\c1ccc(O)cc1)c1nonc1N,-5.1,2.4,-0.8,10.5*,14.3,16.7,9.2*,
O=C(CSc1nc2ccccc2[nH]1)Nc1nc(-c2cccc(Br)c2)cs1,-2.5,39.5,-2.5,22.8*,49.8*,39.6*,23.9*,ADAM10 confirm=22.8*;ADAM17 counter=6.6
COC(=O)[C@]12C[C@H](CC(=O)N3CCCC3)C(=O)N(CCc3ccc(OC)c(OC)c3)C1=C[C@H](COCc1ccccc1)O[C@@H]2C,0.5,3.1,0.7,-3.8,-4.0,x,x,
CC(=O)Oc1cccc(NC(=O)c2cccc(C(=O)Nc3cccc(OC(C)=O)c3)c2)c1,-21.9,-8.4,0.7,-0.8,0.9,x,x,
CN(CCO)c1cccc2c1S(=O)(=O)N(Cc1cn(Cc3cccc(F)c3)nn1)Cc1ccccc1O2,-0.9,1.3,-0.1,-3.2,-12.6,x,x,
O=C1NC(Cc2ccc(O)cc2)c2nc3ccccc3c(=O)n2-c2cc(Cl)ccc21 (stereo not given),-3.9,-6.6,0.3,1.9,-9.8,x,x,
CCCCC[C@@H](C)N1C[C@@H](COCc2ccccc2)Oc2cc(N3CC[C@H](O)C3)ccc2S1(=O)=O,-8.1,-9.2,0.4,9.1*,22.3*,34.3*,17.5*,ADAM10 confirm=10.8;ADAM17 counter=2.8
CCOC(=O)N1CC=C2C(C#N)=C(N)C(C#N)(C#N)[C@H](c3ccsc3)[C@H]2C1,-0.1,3.4,8.0,-42.8,-135.1,x,x,
CCn1c2ccccc2c2cc(NS(=O)(=O)c3ccccc3C)ccc21,x,x,-0.6,9.4*,24.6*,20.9*,12.2*,ADAM10 confirm=5.9;ADAM17 counter=2.9
COC(=O)[C@]12C[C@H](CC(=O)NCc3ccc(C)o3)C(=O)N(Cc3ccco3)C1=C[C@H](C(C)(C)C)O[C@@H]2C,-19.6,-19.1,0.3,-2.2,2.2,x,x,
CCc1cccc(C)c1NC(=O)CN1CCN(S(=O)(=O)c2ccc(C(C)(C)C)cc2)CC1,2.6,-4.0,-0.1,10.0*,24.2*,6.5,6.8,ADAM10 confirm=-0.4;ADAM17 counter=-0.1
O=C(Nc1ccc(Nc2ccccc2)cc1)c1c(F)c(F)c(F)c(F)c1F,6.8,0.8,0.0,14.4*,20.2*,29.6*,14.3*,ADAM10 confirm=4.9;ADAM17 counter=0.6
COC(=O)[C@]12C[C@H](CC(=O)N3CCOCC3)C(=O)N(Cc3ccco3)C1=C[C@H](C(C)(C)C)O[C@@H]2C,-12.4,-7.3,-0.2,-1.3,4.4,x,x,
CC(O/N=C/c1ccccc1OC(F)F)C(=O)Nc1cccc(S(=O)(=O)N2CCOCC2)c1 (stereo not given),4.2,1.4,1.4,10.1*,19.8*,7.0,2.8,ADAM10 confirm=0.2;ADAM17 counter=0.5
CC(=O)c1ccc(NC(=O)C(C)OC(=O)C2CCN(c3ccc(C(F)(F)F)cn3)CC2)cc1 (stereo not given),-3.6,-2.8,0.4,9.0*,12.2,14.2,9.1*,
COc1ccc(OC)c(-c2nnc3n2N=C(c2ccc(OC)c(OC4CCCC4)c2)CS3)c1,12.4,13.1,0.0,16.9*,31.1*,7.8,8.0,ADAM10 confirm=5.3;ADAM17 counter=1.3
N#Cc1cccc(OC[C@@H](O)CN2CCC(C(O)(c3ccccc3)c3ccccc3)CC2)c1,-14.8,-17.6,0.8,3.4,3.1,x,x,
COC(=O)[C@]12C[C@H](CC(=O)N3CCCC3)C(=O)N(Cc3ccco3)C1=C[C@H](C1CCCC1)O[C@@H]2C,-1.4,-5.2,-0.2,-0.9,3.5,x,x,
O=C1CC(N(O)c2ccccc2)C(=O)N1Cc1ccccc1 (stereo not given),3.9,-1.7,0.5,-3.5,2.6,x,x,
COc1cccc(Cn2cc(COC(=O)NCC(C)C)nn2)c1,2.3,-2.2,0.5,-3.5,2.3,x,x,
O=c1c2ccccc2[nH]c(=S)n1CCCN1CCN(c2ccccc2)CC1,-3.2,-11.9,-0.1,0.8,3.8,x,x,
O=C(O)c1cc(-c2cccs2)nn1-c1cccc(Cl)c1,2.4,1.4,-0.4,-2.7,-3.4,x,x,
COc1ccc(Cl)cc1Cn1c(C)c(C(=O)NCc2ccc(F)cc2)sc1=O,-13.1,-5.5,0.6,11.0*,27.3*,11.7,4.9,ADAM10 confirm=1.8;ADAM17 counter=1.2
O=C(c1ccc(C(F)(F)F)cc1)N1CCC(=O)N(C(COCc2ccc(Cl)cc2)Cc2ccccc2)CC1 (stereo not given),-1.2,0.7,0.9,9.9*,20.4*,13.5,8.7*,ADAM10 confirm=3.6;ADAM17 counter=1.7
SMILES,GC-B act,GC-A act,KLK7 zymogen act,ADAM17 inh,ADAM10 inh,ADAM10 ctr,ADAM17 confirm,others
COc1cccc(C2C3CN(C)CC=C3C(C#N)=C(N)C2(C#N)C#N)c1OC (stereo not given),6.9,-4.4,0.3,-7.9,-10.4,x,x,
CS(=O)(=O)N[C@@H]1C[C@@H]2O[C@@H](CO)CC[C@@H]2O[C@@H]1CCc1ccc(-c2ccccc2F)cc1,-3.3,32.6,0.1,3.3,4.8,x,x,
COc1ccc(-c2cnnn2-c2ccc(NC(=O)/C=C/c3ccc(OC)c(OC)c3)cc2)cc1,1.5,1.6,-12.9,-4.7,-9.9,x,x,
O=C1NC(Cc2ccccc2)c2nc3ccccc3c(=O)n2-c2cc(Cl)ccc21 (stereo not given),7.4,-3.8,0.6,16.7*,25.4*,22.7*,11.6*,ADAM10 confirm=4.0;ADAM17 counter=0.8
Cc1nc(SC2CC(=O)N(c3cc(Cl)cc(Cl)c3)C2=O)nc2c1CCCC2 (stereo not given),-9.7,-1.9,0.2,10.3*,34.2*,11.3,8.2,ADAM10 confirm=5.3;ADAM17 counter=0.9
COc1cc(CN2CCCC(C(=O)Nc3cccc(-n4cccn4)c3)C2)ccc1F (stereo not given),-7.1,-4.5,0.5,2.6,-1.6,x,x,
C[C@@H]1OC(C2CCCCC2)N(C)[C@H]2C[C@H]3c4[nH]c5cccc(-c6cccc(F)c6)c5c4CCN3C(=O)[C@@H]12 (stereo not given in full),3.3,0.2,-20.7,-52.5,-213.1,x,x,
CCOC(=O)C1=C(C)N(Cc2ccccc2)C(=O)NC1c1ccccc1OS(=O)(=O)c1ccccc1[N+](=O)[O-] (stereo not given),2.9,-4.0,0.7,9.8*,21.3*,49.2*,20.7*,ADAM10 confirm=13.9;ADAM17 counter=4.0
O=C(NCCNc1ccc([N+](=O)[O-])cc1C(F)(F)F)c1ccccc1F,-14.0,-2.1,0.3,0.8,1.5,x,x,
